Experiment [1] concerns Plasmodium falciparum Sir2 (PF13_0152, Sir2A). Nature of the experiment: pfSir2 binders on small-molecule microarrays, primary screen, biochemical, small-molecule microarray, 635 nm fluorescence (AID 1098).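 Note: score merges spot fluorescence intensity with its signal-to-noise ratio.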 The settings on record: small-molecule microarray binding, fluorescence 635 nm; higher = more signal.
Experiment [2] is described as follows: small-molecule microarray binders of probe aDKK1, primary screen, biochemical, biotinylated probe, 635/667 nm fluorescence (AID 1099).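 Note: score merges 667nm spot fluorescence with signal to noise across triplicate slides; reference of the scale not given here.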 The settings on record: higher = more signal.
The nature of experiment [3]: small-molecule microarray binders of probe aCHRDL2, primary screen, biochemical, biotinylated probe, 635/667 nm fluorescence (AID 1100). The settings on record: higher = more signal.
The nature of experiment [4]: splicing luciferase reporter signal modulators, primary screen, spliceosome inhibition project, cell-based, HEK293, splice +/- reporter (AID 1101).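 Note: HEK293 cells carrying a splicing-competent luciferase reporter gene; test concentration not given here.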 The settings on record: luminescence, 24 h, higher = more signal, called active from +8 up or from −8 down.
The target of experiment [5] is Fibroblast growth factor 10 (Homo sapiens) (UniProt O15520). In words: FGF10 binders on small-molecule microarrays, primary screen, biochemical, small-molecule microarray, 635 nm fluorescence (AID 1102). The settings on record: FGF10 binding, fluorescence 635 nm, higher = more signal.
Chain of Fibroblast growth factor 10 (Homo sapiens) (O15520 whole entry, looked up): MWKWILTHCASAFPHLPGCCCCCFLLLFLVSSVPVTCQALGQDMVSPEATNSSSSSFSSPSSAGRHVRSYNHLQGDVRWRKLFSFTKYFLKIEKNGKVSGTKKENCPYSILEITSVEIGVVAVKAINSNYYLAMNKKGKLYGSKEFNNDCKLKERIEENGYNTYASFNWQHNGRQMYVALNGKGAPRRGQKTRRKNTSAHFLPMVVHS
The test system of experiment [6] is glycogen synthase kinase-3 (GSK3A per assay name; protocol says GSK3B). In words: GSK3 binders on small-molecule microarrays, primary screen, biochemical, small-molecule microarray, 635 nm fluorescence, GSK3A (AID 1103). Note: the record names both GSK3A and GSK3B. The settings on record: small-molecule microarray binding, fluorescence 635 nm; higher = more signal.
Experiment [7] concerns the target Epidermal growth factor receptor (Homo sapiens) (UniProt P00533). Nature of the experiment: EGFR binders on small-molecule microarrays, primary screen, biochemical, small-molecule microarray, 635 nm fluorescence (AID 1104).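 Note: score merges 667 nm emission intensity with spot signal to noise over triplicate slides.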 The settings on record: EGFR binding, higher = more signal.
Experiment [8] deals with Follistatin-related protein 3 (Homo sapiens) (UniProt O95633). Nature of the experiment: FSTL3 binders on small-molecule microarrays, primary screen, biochemical, small-molecule microarray, 635 nm fluorescence (AID 1105).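 Note: score merges emission near 667 nm and signal to noise per printed spot across three slides.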 The settings on record: FSTL3 binding, higher = more signal.
Chain of Follistatin-related protein 3 (Homo sapiens) (O95633 whole entry, looked up): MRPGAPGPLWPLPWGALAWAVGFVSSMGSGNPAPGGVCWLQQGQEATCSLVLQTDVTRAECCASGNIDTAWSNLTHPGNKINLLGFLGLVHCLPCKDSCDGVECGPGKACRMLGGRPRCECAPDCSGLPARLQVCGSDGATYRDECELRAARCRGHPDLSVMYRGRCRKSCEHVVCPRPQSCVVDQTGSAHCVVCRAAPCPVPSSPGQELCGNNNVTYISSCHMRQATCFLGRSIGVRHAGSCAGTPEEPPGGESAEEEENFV
For experiment [9], the target named is Dickkopf-related protein 1 (Homo sapiens) (UniProt O94907). Nature of the experiment: DKK1 binders on small-molecule microarrays, primary screen, biochemical, small-molecule microarray, 635 nm fluorescence scan (AID 1106).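 Note: score merges emission near 667 nm with signal to noise over three replicate slides.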 The settings on record: DKK1 binding, higher = more signal.
Chain of Dickkopf-related protein 1 (Homo sapiens) (O94907 whole entry, looked up): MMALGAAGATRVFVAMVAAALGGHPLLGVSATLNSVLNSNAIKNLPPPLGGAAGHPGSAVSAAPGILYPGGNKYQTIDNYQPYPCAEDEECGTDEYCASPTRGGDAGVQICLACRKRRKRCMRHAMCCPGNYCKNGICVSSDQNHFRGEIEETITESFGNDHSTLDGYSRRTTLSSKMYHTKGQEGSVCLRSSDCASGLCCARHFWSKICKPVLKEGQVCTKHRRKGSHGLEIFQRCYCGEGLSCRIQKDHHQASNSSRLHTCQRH
The subject of experiment [10] is Inhibin beta A chain (activin A). Nature of the experiment: INHBA (activin A) binders on microarrays, primary screen, biochemical, small-molecule microarray, 635 nm fluorescence scan (AID 1107).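 Note: mouse activin A protein probed at 4.33 µg/mL on printed slides; score merges bound-protein fluorescence near 667 nm with spot signal-to-noise.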 The settings on record: small-molecule microarray binding, higher = more signal.

The source made the active and inactive calls.

Chain of Epidermal growth factor receptor (Homo sapiens) (P00533 whole entry, looked up): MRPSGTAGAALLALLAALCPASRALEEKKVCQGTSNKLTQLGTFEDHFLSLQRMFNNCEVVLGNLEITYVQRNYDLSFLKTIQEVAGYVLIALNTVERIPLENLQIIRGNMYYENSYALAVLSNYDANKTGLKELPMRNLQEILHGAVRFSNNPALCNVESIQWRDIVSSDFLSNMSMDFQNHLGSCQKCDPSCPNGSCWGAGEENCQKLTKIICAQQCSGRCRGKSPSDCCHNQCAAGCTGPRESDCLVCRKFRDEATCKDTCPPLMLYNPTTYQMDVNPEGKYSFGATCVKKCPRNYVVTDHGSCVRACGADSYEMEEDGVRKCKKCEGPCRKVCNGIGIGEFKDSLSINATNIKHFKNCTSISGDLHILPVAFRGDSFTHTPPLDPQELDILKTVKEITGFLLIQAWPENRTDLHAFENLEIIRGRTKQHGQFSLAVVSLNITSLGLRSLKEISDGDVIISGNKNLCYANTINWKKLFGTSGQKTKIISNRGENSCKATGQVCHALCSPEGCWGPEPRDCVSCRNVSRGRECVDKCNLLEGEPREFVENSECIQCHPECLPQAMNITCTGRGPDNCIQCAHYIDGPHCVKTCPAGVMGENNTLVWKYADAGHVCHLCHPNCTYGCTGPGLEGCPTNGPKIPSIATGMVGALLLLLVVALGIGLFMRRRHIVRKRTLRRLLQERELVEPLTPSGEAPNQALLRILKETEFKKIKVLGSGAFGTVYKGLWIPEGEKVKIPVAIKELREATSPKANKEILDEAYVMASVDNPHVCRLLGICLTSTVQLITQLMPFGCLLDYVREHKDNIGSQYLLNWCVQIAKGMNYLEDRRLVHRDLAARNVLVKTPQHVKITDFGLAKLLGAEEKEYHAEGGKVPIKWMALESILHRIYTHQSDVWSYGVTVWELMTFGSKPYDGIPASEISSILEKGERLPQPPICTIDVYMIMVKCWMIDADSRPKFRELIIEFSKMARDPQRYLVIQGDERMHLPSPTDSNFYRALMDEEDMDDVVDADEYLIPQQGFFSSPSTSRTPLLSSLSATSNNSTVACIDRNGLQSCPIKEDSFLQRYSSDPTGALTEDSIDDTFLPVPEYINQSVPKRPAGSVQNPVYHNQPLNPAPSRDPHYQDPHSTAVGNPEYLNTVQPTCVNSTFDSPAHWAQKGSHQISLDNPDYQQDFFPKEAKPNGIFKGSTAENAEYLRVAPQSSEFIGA

As to `COC(=O)[C@@]1(Cc2ccc(OC)cc2)[C@H]2c3cc(C(=O)N4CCCC4)n(CCO)c3C[C@H]2CN1C(=O)c1ccccc1`, the composite z-score in [1] was determined as 0.333; in experiment [2], 0.798; in experiment [3], 0.888; in experiment [5], 0.717; in [6], 0.483; in experiment [7], 0.0327. Also, the composite z-score in [8] was 0.155; in experiment [9], -0.418; in experiment [10], 0.45. In addition, the z-score in experiment [4] was -1.14 (inactive).

Turning to `COCCCNC(=O)[C@@]1(CCC(=O)OC(C)(C)C)N=C(c2ccc(OCCCO)cc2)O[C@H]1c1ccccc1N=[N+]=[N-]`, the composite z-score was 1.46 in experiment [1]; 1.36 in experiment [2]; 1.32 in experiment [3]; 1.23 in experiment [5]; 1.31 in experiment [6]; -0.182 in [7]. The composite z-score in [8] worked out at 0.209; in experiment [9], 0.795; in experiment [10], 0.739. For the same compound, the z-score in [4] was -0.912 (inactive).

For the compound `CCCCCN1CC=CC23O[C@@H]4/C=C\CCC(C)OC(=O)C4[C@H]2C(=O)N(C(CO)C(C)C)[C@@H]3C1=O` (stereo not given in full), the composite z-score in experiment [1] is 1.63; in [2], -0.612; in [3], -0.288; in experiment [5], 0.0694; in experiment [6] it was -0.169; in [7], -0.538. Moreover, the values for the composite z-score in [8], in [9] and in experiment [10] were 0.0876, -0.543 and 1.18, respectively. In experiment [4], the z-score was 0.139 (inactive).

Regarding `O=C1O[C@H](c2ccccc2)[C@H](c2ccccc2)N2[C@H]1[C@@H](C(=O)O)[C@]1(C(=O)Nc3ccc(C#CCCO)cc31)[C@H]2c1ccccc1OCCO`, the composite z-score in [1] is 0.582; in [2], -0.445; in experiment [3], 0.094; in experiment [5], 0.258; in experiment [6], -0.532; in experiment [7], -0.329. The results for the composite z-score in experiment [8], in experiment [9] and in experiment [10] were -0.224, -0.0493 and 0.671, respectively. Moreover, in experiment [4], the z-score is -0.888 (inactive).

On to `COCCOC(=O)N1C(=O)[C@@]2(c3cc(C#CC4=CCCCC4)ccc31)[C@H](c1ccccc1OCCO)N1[C@H](c3ccccc3)[C@H](c3ccccc3)OC(=O)[C@H]1[C@@H]2C(=O)N1CCN(c2ncccn2)CC1`, for which the composite z-score in [1] was 0.749; in [2] it was -0.149; in experiment [3] it was -0.513; in experiment [5], 0.751; in experiment [6], 1.28; in experiment [7] it was 0.502. Also, the composite z-score turned out to be 1.06 in [8], 0.489 in experiment [9] and 0.333 in [10]. Further, in [4], the z-score is -1.46 (inactive).

Turning to `O=C1OCCC/C=C\[C@H]2OC34C=CCN(c5ccc6ccccc6c5)C(=O)[C@H]3N(CCO)C(=O)[C@@H]4C12` (stereo not given in full), the composite z-score is 1.32 in experiment [1]; -0.416 in [2]; 0.256 in [3]; -0.654 in [5]; -0.785 in [6]; -1.83 in [7]. The results for the composite z-score in experiment [8], in experiment [9] and in [10] were -1.59, -1.09 and 0.0621, respectively. Moreover, in experiment [4], the z-score is -1.07 (inactive).

`CCOC(=O)C=Cc1cccc(C)c1O`: the composite z-score in experiment [1] was 0.995; in [2], -0.123; in [3], -0.0819; in experiment [5], -0.119; in [6], -0.414; in experiment [7], 0.069. The composite z-score in [8] is -0.101; in [9] it was -0.199; in experiment [10] it was 0.39. Further, the z-score in experiment [4] was -1.41 (inactive).

Take `O=C(NCCN1CCOCC1)[C@@H]1c2ccccc2C(=O)N(C2Cc3ccccc3C2)[C@H]1c1ccc(CO)cc1`: the composite z-score in [1] was 0.909; in experiment [2], 0.0974; in experiment [3], 0.852; in experiment [5], -0.223; in [6], 1.05; in experiment [7], -0.812. In addition, the composite z-score in [8] was -0.414; in experiment [9] it was -0.666; in [10], -0.363. Moreover, the z-score in [4] was -1.38 (inactive).

Regarding `COCCOC(=O)N1C(=O)[C@@]2(c3cc(C#CC4=CCCCC4)ccc31)[C@H](C(=O)Nc1nc3ccccc3s1)[C@H]1C(=O)O[C@H](c3ccccc3)[C@H](c3ccccc3)N1[C@@H]2c1ccc(O)cc1`, the composite z-score in experiment [1] was 0.61; in experiment [2] it was 0.157; in experiment [3] it was -0.0764; in [5] it was 0.669; in [6] it was 1.28; in experiment [7], 0.635. Besides, the figures for the composite z-score in experiment [8], in experiment [9] and in experiment [10] were 0.918, 1.11 and 0.872, respectively. Besides, in [4], the z-score was 0.111 (inactive).

For `Cc1cc(C)c(C(O)C2C=CC3C(=O)N(c4ccccc4)C(=O)C3N2Nc2ccccc2F)c(C)c1` (stereo not given), the composite z-score in experiment [1] was 0.622; in [2], -0.134; in [3], 0.706; in experiment [5] it was 0.119; in experiment [6] it was -0.574; in experiment [7], -0.396. Also, the composite z-score in experiment [8] was -0.191; in [9] it was -0.26; in experiment [10] it was 0.72. Moreover, the z-score in experiment [4] is 1.75 (inactive).

On to `C=CCNC(=O)[C@@H]1[C@H]2C(=O)O[C@H](c3ccccc3)[C@H](c3ccccc3)N2[C@H](c2ccccc2OCCO)[C@@]12C(=O)N(C(=O)OCCOC)c1ccc(C#CC3(O)CCCCCC3)cc12`, for which the composite z-score was determined as 1.17 in experiment [1]; 0.0347 in [2]; 0.31 in [3]; 0.87 in experiment [5]; 1.3 in experiment [6]; 0.598 in experiment [7]. Also, the composite z-score in [8] was found to be 1.36; in experiment [9] it was 0.579; in experiment [10] it was 1.13. For the same compound, the z-score in experiment [4] was -0.692 (inactive).

Regarding `COc1cc(OC)c(C(O)C2C=CC3C(=O)N(Cc4ccccc4)C(=O)C3N2n2cnnc2)cc1Br` (stereo not given), the composite z-score was 1.36 in [1]; 0.287 in [2]; 0.373 in experiment [3]; 1.05 in [5]; 1.26 in experiment [6]; -0.496 in experiment [7]. Further, the composite z-score in [8] is 0.777; in experiment [9], -1.05; in experiment [10] it was -0.769. Moreover, the z-score in experiment [4] is -1.21 (inactive).

For `COc1ccc([Si](C)(C)[C@@H]2[C@@H](CC(=O)N(CCO)Cc3ccccc3)O[C@]3(C(=O)N(Cc4cccc(N5CCCCC5=O)c4)c4ccccc43)[C@H]2C)cc1`, the composite z-score is 1.16 in experiment [1]; -0.0247 in experiment [2]; 0.505 in experiment [3]; 0.883 in experiment [5]; 0.1 in experiment [6]; 0.242 in experiment [7]. Further, the composite z-score turned out to be 0.84 in experiment [8], 0.419 in [9] and 0.493 in experiment [10]. Also, the z-score in [4] was -0.166 (inactive).

In the case of `[N-]=[N+]=Nc1ccccc1[C@H]1OC(c2ccc(OCCCO)cc2)=N[C@@]1(Cc1ccccc1)C(=O)NCCN1CCOCC1`, the composite z-score came to 1.59 in experiment [1]; 1.34 in [2]; 1.29 in [3]; 1.3 in [5]; 1.28 in experiment [6]; 0.81 in experiment [7]. Further, the composite z-score in [8] turned out to be 1.37; in experiment [9], 0.196; in experiment [10] it was 1.13. Moreover, the z-score in [4] is -1.01 (inactive).

`CC(C)[Si]1(C(C)C)OCc2cc(-c3ccc(-c4ccc(Cl)c(Cl)c4)o3)nc(-c3ccccc3)c21`: the composite z-score is 1.33 in experiment [1]; -0.0755 in [2]; 0.724 in [3]; -1.08 in [5]; -1.22 in [6]; -1.84 in [7]. Also, the composite z-score in experiment [8] was -1.04; in [9], -1.32; in experiment [10], 1.05. For the same compound, the z-score in experiment [4] is 0.14 (inactive).

With `C=C[C@@H](CO)N(Cc1ccc(OC)cc1)S(=O)(=O)c1ccc(Br)cc1`, the composite z-score in experiment [1] was -0.36; in experiment [2] it was 0.188; in [3], 0.681; in [5] it was 0.0174; in [6], 0.239; in [7], -0.142. For the same compound, the figures for the composite z-score in [8], in experiment [9] and in [10] were -0.0506, -0.0478 and 0.0176, respectively. In addition, the z-score in experiment [4] is -1.21 (inactive).

As for `COc1ccc(CCNC(=O)[C@@H]2c3ccccc3C(=O)N(C3CCCCC3)[C@H]2c2ccc(CO)cc2)cc1`, the composite z-score in experiment [1] is 1.35; in experiment [2], 0.0099; in [3] it was 0.692; in experiment [5] it was 0.542; in experiment [6], 0.32; in [7] it was -0.227. Moreover, the results for the composite z-score in experiment [8], in experiment [9] and in experiment [10] were 0.0696, -0.487 and 0.177, respectively. For the same compound, the z-score in [4] is 0.43 (inactive).
